# IDE cell activ = human IDE activators in live cells, primary screen, fluorescence polarization, HEK cells, FAbeta-B substrate | activation, % at 5.96 µM | FAbeta-B cleavage; 0% vehicle, 100% cell-free pure enzyme wells | AID 493087, 2011 | Insulin-degrading enzyme (Homo sapiens), P14735 | 340,000 tested, 0.073% active;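 active = activation above the mean of all tested compounds plus 3 SD, set per screening campaign, cut at about 17% in these data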
# LANA-H2B inh = blockers of LANA interaction with H2A/H2B – biochemical, FP readout, HTS, primary screen. cell-free LANA-H2A/H2B peptide, fluorescence polarization. Protein LANA1 (Human herpesvirus 8 type P (isolate GK18)), Q9QR71. 320,000 tested, 0.6% active. inhibition, % (test concentration not listed); in the data active = inhibition mostly above about 10%, no sharp cut-off; inactive = mostly below about 6.7%
# HDAC3 inhib = HDAC3 deacetylase inhibitors, primary screen, biochemical, fluorescence, cell-free homogeneous. recombinant HDAC3, fluorogenic peptide/trypsin coupled. inhibition, % at 8.3 µM. 320,000 tested, 0.15% active. AID 2718, 2010; in the data active = inhibition above about 26%, passing the limit was not always enough; inconclusive = no clear call, values can overlap the other calls
# Target sequence (O15379 whole entry, looked up): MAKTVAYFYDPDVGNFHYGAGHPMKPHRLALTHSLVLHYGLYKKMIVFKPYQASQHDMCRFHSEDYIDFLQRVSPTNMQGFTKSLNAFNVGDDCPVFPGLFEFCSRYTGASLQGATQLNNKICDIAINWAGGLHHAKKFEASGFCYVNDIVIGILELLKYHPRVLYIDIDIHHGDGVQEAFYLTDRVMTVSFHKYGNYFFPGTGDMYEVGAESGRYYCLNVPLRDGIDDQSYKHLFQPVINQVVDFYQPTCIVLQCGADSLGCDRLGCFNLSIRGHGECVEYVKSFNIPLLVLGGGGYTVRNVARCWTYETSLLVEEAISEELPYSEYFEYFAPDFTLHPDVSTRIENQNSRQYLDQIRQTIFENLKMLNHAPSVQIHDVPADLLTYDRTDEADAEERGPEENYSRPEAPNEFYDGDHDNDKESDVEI
# Mot1-301 SUMO = yeast Mot1-301 growth rescue at high temperature, primary screen, SUMOylation pathway inhibitor project, S. cerevisiae, ATP luminescence, 38.5C. growth rescue, % at 18.8 µM. S. cerevisiae Mot1-301 growth rescue; percent above DMSO median, 100 means doubled. AID 2716, 2010. 320,000 tested, 1% active;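 active = every valid replicate shows activation above 250% relative to neutral control wells; inactive = the rest, any valid replicate at or below 250%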;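 note: OY570 slx delta 5 strain wells were the positive control but not used for scaling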
# IDE cell inh = human IDE inhibitors in live cells, primary screen, fluorescence polarization, HEK cells, FAbetaB substrate. FAbetaB cleavage. inhibition, % at 5.59 µM. 320,000 tested, 0.41% active. AID 434962, 2010;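 active = percent inhibition above the average of all tested compounds plus 3 SD, set per screening campaign, cut at about 16% in these data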;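 note: IDE supplied by intact live HEK cells; FP after avidin binding of uncleaved biotin substrate so inhibition keeps polarization high; 0% = DMSO wells and 100% = 60 µM reference IDE inhibitor Ii1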
# Mot1 SUMO dose = growth restoration of Mot1-301 yeast on galactose, dose response, SUMO pathway inhibitor project, whole organism, S. cerevisiae, ATP luminescence, cherry-picked samples | shares compounds with Mot1-301 SUMO | S. cerevisiae Mot1-301 galactose growth, 24 h; -100 = growth of slx-deleted rescue strain | 2,300 tested, under 10 active | growth activity, percent, % at 42 µM;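 active = Signal drops as the depositor expects, and the fitted half-maximal dose is no more than ten times the top valid tested dose; inconclusive = Poor fit, or a flat curve whose signal drops by 30% to 70%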;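 note: more negative values mean stronger growth rescue toward the control strain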
# The depositor's hits bear a star; ? = inconclusive; nt = no result given; + = active, no number. Hits are enriched below; roughly 2.1% of the tested compounds scored in any of these assays.
SMILES,IDE cell activ,LANA-H2B inh,HDAC3 inhib,Mot1-301 SUMO,IDE cell inh,Mot1 SUMO dose
O=C(CN1CCOCC1)NNC(=O)c1ccc(Cl)cc1,2,-2,-4,-18,0,nt
COc1ccc(NS(=O)(=O)c2cccc(C(=O)NCCCn3ccnc3)c2)cc1,-2,-1,8,452*,6,0
Cc1cc(=O)oc2ccc(OC(=O)CC(C)C)cc12,-3,0,-2,810*,1,0
O=C1CC(c2ccccc2)c2ccc(O)cc2O1 (stereo not given),-1,-1,2,+,-2,0
COc1cc(/C=C2\NC(=S)N(C)C2=O)ccc1OCc1ccccc1F,2,6,4,17,-8,nt
COc1cc(/C=C/C(=O)OCC(=O)N2CCCc3ccccc32)ccc1OC(F)F,3,-6,-5,-11,3,nt
COc1ccc(/C=N/Nc2ccc([N+](=O)[O-])cc2)cc1O,-2,-3,1,0,3,nt
CSCCC(NC(=O)c1ccco1)C(=O)N1CCN(Cc2ccccc2)CC1 (stereo not given),-5,3,2,426*,-2,0
CCNC(=O)NC(C(=O)OC)C12CC3CC(CC(C3)C1)C2 (stereo not given),4,-8,-1,562*,2,1
O=C(O)c1cc(S(=O)(=O)Nc2ccc(OCc3ccccc3)cc2)ccc1Br,-4,4,3,414*,-2,1
COC(=O)c1sc2ccccc2c1NC(=O)c1ccc(S(=O)(=O)N2CCCC(C)C2)cc1 (stereo not given),-6,-5,6,511*,-4,0
CC(C)c1ccccc1NC(=S)NCC1(N(C)C)CCCCC1,4,-17,-4,11,-6,nt
CSC1=NSC2=NC(=O)/C(=C\c3cccs3)C(=N)N12,2,-156,-4,-13,2,nt
CCCCOc1cccc(C2/C(=C(/O)c3ccc4c(c3)CC(C)O4)C(=O)C(=O)N2CCN2CCOCC2)c1 (stereo not given),0,0,-7,-12,2,nt
COc1cc(C(=O)NCC(=O)Nc2c(C)cccc2C)ccc1OCc1ccccc1,0,0,-1,4,-7,nt
CCCOC(=O)C1=C(C)N(C)C(=O)NC1c1cc2c(cc1[N+](=O)[O-])OCO2 (stereo not given),1,-3,7,354,3,nt
COc1ccc(/C(C#N)=C/c2ccccn2)cc1,-2,-7,-2,-9,6,nt
CCN(CC)c1ccc2nc3c4ccccc4c(=O)cc-3oc2c1,nt,5,-1,-11,nt,nt
COCCNC(=O)C(=O)NCC1OCCN1C(=O)c1ccc(Cl)cc1 (stereo not given),2,-2,2,525*,0,1
O=C1C2CC=C(Cl)CC2C(=O)N1c1ncn[nH]1 (stereo not given),3,-4,-3,570*,-1,0
CCOc1ccc(C(=O)NCC2OCCc3ccccc32)cc1 (stereo not given),5,-3,-6,748*,-3,0
O=C(Nc1ccccc1F)C1CCN(C(=O)Cc2ccccc2)CC1,6,-5,-1,684*,3,0
O=C(c1ccccc1)N1CCC2(CC1)NCCc1[nH]cnc12,4,-8,-6,7,1,nt
CCC(C)[C@H](NC(=O)OC(C)(C)C)C(=O)NCC1CCC(C(=O)N[C@@H](Cc2ccccc2)C(=O)O)CC1 (stereo not given in full),1,0,3,628*,-4,-1
C[C@@H]1O[C@@H](O[C@H]2[C@H](O[C@H]3C[C@]4(C)C(C[C@@H](O)C5C([C@]6(C)CC[C@@H](C(C)(C)O)O6)CC[C@]54C)[C@@]4(C)CC[C@H](O)C(C)(C)C34)O[C@H](CO)[C@@H](O)[C@@H]2O)[C@H](O)[C@H](O)[C@H]1O (stereo not given in full),5,2,2,-17,-2,nt
SMILES,IDE cell activ,LANA-H2B inh,HDAC3 inhib,Mot1-301 SUMO,IDE cell inh,Mot1 SUMO dose
CCN(C(=O)Cn1c(=O)oc2ccccc21)c1cccc(C)c1,0,-1,6,628*,-2,0
CCC(C)NCCCCOc1cc(C)cc(C(C)C)c1 (stereo not given),4,-1,-3,401*,2,0
CCOC(=O)[C@H]1[C@H]2COc3ccccc3[C@@H]2N2C(=O)c3ccc(C)cc3NC(=O)[C@@]12C,-2,4,-1,3,3,nt
O=C(CCl)N(Cc1cc(=O)[nH]c2ccccc12)c1ccccc1,-5,-1,-2,491*,-9,0
COc1ccc(CN(CC(=O)NCc2ccc(F)cc2)C(=O)c2csnn2)cc1,2,-4,-2,38,2,nt
CCn1cc(C(=O)N2CCN(c3ccc(OC)cc3)CC2)c(=O)c2cc(S(=O)(=O)N3CCOCC3)ccc21,-2,-4,-1,798*,7,-1
CSc1cccc(NC(=S)N2CCCN(Cc3ccccc3F)C2)c1,-3,-3,-3,496*,9,0
CCN1CCN(CC(=O)N2N=CCC2c2ccccc2)CC1 (stereo not given),3,4,-1,805*,1,0
COc1ccc(NC(=O)COc2cc(C)cc(C)c2)cc1S(=O)(=O)N1CCCCC1,-2,nt,nt,530*,4,1
CC(C)c1ccc(/C=C2\SC(N3CCCC3)=NC2=O)cc1,2,-4,7,-11,0,nt
CCC(=O)Nc1ccc(C(=O)NCCCn2ccnc2)cc1,2,-5,-3,-3,7,nt
Cc1nn(C(C)(C)C)c(OC(=O)c2ccc3c(c2)OCO3)c1S(=O)(=O)c1ccccc1,6,0,1,+,7,-1
O=C(c1cccc(S(=O)(=O)NCc2ccc3c(c2)OCO3)c1)N1CCCC1,1,-5,0,-15,-3,nt
COc1ccc(NC2=C(c3ccc(OC)cc3)C(=O)c3ccccc32)cc1,5,1,3,9,-3,nt
COc1cccc(Nc2nc(C)nc3c2oc2ccccc23)c1,0,1,3,451*,0,-1
C=CSc1sc(Cl)c(N(C)C)c1[N+](=O)[O-],2,-2,-14,411*,0,0
O=C(COC(=O)CCc1ccccc1)Nc1ccc(F)cc1Cl,10,0,-4,5,4,nt
COc1cccc(CN(C)C(=O)CCNC(=O)c2ccco2)c1,4,4,-16,-6,1,nt
CC(C)C[C@H](NC(=O)CCCn1nnc2ccccc2c1=O)C(=O)O,-2,0,3,-16,-3,nt

# High-throughput results (PubChem BioAssay)
